A selection: hits, their analogues and other compounds. The true share with any hit is near 4.3%.
GRIN3A LBD mod – binders of NR3A ligand-binding domain, primary screen, biophysical, differential scanning fluorimetry, uHTS. Glutamate receptor ionotropic, NMDA 3A (GRIN3A) ligand-binding domain. NR3A LBD differential scanning fluorimetry, Tm shift; 0% = protein alone, 100% = glycine-bound protein. Tm shift relative to glycine control, % at 25 µM. 2.5% of 340,000 active. AID 1259313, 2017;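 active = melting temperature shift of at least 10% of the positive control shift, at one fixed dose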
ADAM10 inh – human ADAM10 inhibitors, primary screen, biochemical, QFRET, HTS; Disintegrin and metalloproteinase domain-containing protein 10 (Homo sapiens), O14672; recombinant ADAM10, EDANS/DABCYL FRET peptide cleavage, 3 h; inhibition, % at 7 µM; 0.62% of 370,000 active; AID 720582, 2013;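 active = inhibition above a per-campaign cutoff equal to the mean of compounds falling between control-based bounds plus 3 SD, cut at about 20% in these data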;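 also: 0% = DMSO wells while the 100% control is not disclosed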
ADAM17 inh – ADAM17 inhibitors, primary screen, biochemical, QFRET. Disintegrin and metalloproteinase domain-containing protein 17 (Homo sapiens), P78536. recombinant ADAM17, EDANS/DABCYL FRET peptide cleavage. inhibition, % at 6.95 µM. 0.83% of 370,000 active;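 active = inhibition above the mean of compounds lying between control limits plus 3 SD, set per campaign, cut at about 8.5% in these data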;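 also: 0% = DMSO-only wells as the low control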
FAS TE block – FAS thioesterase domain inhibitors, primary screen, biochemical, fluorescence intensity, uHTS; Fatty acid synthase (Homo sapiens), P49327; recombinant FAS-TE, OMFH fluorogenic substrate, fluorescence endpoint; inhibition, % at 15 µM; 0.67% of 360,000 active;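 active = compounds whose normalised, plate-corrected inhibition of enzyme fluorescence in the single-dose primary screen is 50% or more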;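 also: 0% = DMSO with enzyme and 100% = substrate without enzyme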
sPLA2-III inh – human group III sPLA2 inhibitors, primary screen, biochemical, QFRET, BODIPY PC-A2 liposome substrate; QFRET BODIPY PC-A2 liposome hydrolysis, fluorescence; inhibition, % at 12.2 µM; 0.56% of 370,000 active; AID 743126, 2013;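 active = inhibition above mean plus 3 SD of compounds lying within the high and low control bounds, cut at about 19% in these data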;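 also: 0% = median of test compound wells and 100% = no enzyme DMSO wells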
Target sequence (Q9NZ20 whole entry, looked up): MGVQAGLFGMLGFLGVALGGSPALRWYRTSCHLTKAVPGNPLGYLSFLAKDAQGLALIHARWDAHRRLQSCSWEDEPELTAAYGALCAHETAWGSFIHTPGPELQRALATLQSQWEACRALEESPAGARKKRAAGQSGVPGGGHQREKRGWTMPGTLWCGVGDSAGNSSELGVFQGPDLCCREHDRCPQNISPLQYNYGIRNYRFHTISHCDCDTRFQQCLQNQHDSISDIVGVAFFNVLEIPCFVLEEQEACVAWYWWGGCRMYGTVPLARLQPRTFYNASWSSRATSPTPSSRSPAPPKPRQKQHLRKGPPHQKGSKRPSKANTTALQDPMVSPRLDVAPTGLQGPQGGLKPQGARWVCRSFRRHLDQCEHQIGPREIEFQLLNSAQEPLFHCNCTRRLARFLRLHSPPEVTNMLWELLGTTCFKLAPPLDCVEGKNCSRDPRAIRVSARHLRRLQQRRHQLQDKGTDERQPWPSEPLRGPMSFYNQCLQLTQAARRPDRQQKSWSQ
Active calls of the source: *; i = inactive; / = not tested or not shown.

SMILES	GRIN3A LBD mod	ADAM10 inh	ADAM17 inh	FAS TE block	sPLA2-III inh
NC(=O)c1cc(-c2csc(-c3cccnc3)n2)ccc1O	20*	-4	-5	1	-2
COc1ccc(-c2c(Cc3ccccc3)nc(NC(=O)c3ccccc3F)n2C)cc1	/	-1	2	/	19
Oc1ccc(/C=N/Nc2cccc(Cl)n2)c(O)c1	27*	0	4	4	-45
CSc1nc2ccc(NC(=O)c3ccc(F)c(F)c3)cc2s1	28*	2	1	13	-10
O=C(NCc1cccs1)C1CCCN(S(=O)(=O)c2ccccc2)C1 (configuration not stated)	/	-8	5	/	4
CC(C)OCCCNC(=O)CN1CCN(Cc2ccc(Cl)cc2)C1=O	-2	9	-3	0	4
COc1cccc(NC(=O)Nc2ccccc2SC)c1	-18	8	6	-2	-4
CCN1C(=O)/C(=C\c2ccncc2)SC1=Nc1ccc(C)c(C)c1	13*	1	-1	-10	2
Brc1cccc(Nc2nc(-c3cccnc3)cs2)c1	43*	8	1	18	0
CCN1C(=O)/C(=C\c2ccco2)C(C(=O)OC)=C1C	-1	3	5	-6	2
COc1ccc2nc3ccccc3[n+]([O-])c2c1	2	i	-140	-23	-26
Nc1cc(-c2ccc(Br)cc2)nc2cc(-c3ccccc3)nn12	34*	-96	-29	16	0
COC(=O)CN(c1cc(OC)ccc1OC)S(=O)(=O)c1ccc(OC)c(OC)c1	10*	-1	-7	-2	0
Cc1[nH]c2ccccc2c1C(=O)COC(=O)C1CC(=O)N(Cc2ccccc2)C1 (configuration not stated)	-1	8	-1	-1	-15
O=C(COC(=O)c1ccc2[nH]c3c(c2c1)CCCC3)Nc1ccccc1	22*	-76	-12	18	-49
CCOC(=O)C(=O)NC12CC3CC(CC(C3)C1)C2	11*	-4	0	-10	3
COc1ccc2c(c1)CCCN2C(=O)C1CCCN(S(=O)(=O)c2cccc3cccnc23)C1 (configuration not stated)	/	-10	-8	/	5
N#C/C(=N\Nc1cccc(C(F)(F)F)c1)C(=O)c1ccsc1	16*	18	5	12	-54
CC(C)=CC(=O)Nc1ccc(OCc2ccccc2)cc1	28*	1	1	10	-5
Clc1ccc(-c2nnc3n2N=C(c2ccc(-c4ccccc4)cc2)CS3)cc1	/	2	2	/	0
CN(C)CCCN1C(=O)c2cccc3c(Br)ccc(c23)C1=O	0	-73	-27	-6	2
Cc1cccc(OCC(=O)NC(=S)Nc2ccccc2N2CCOCC2)c1C	16*	0	-4	2	-5
Cc1ccc(CNC(=O)c2nc3nc(C)cc(C)n3n2)cc1	0	11	-5	-8	4
C#CCOCCOCCOCCNc1nc(N2CCN(C(=O)CCCCCCCCCCNC(=O)[C@H](CO)n3cc(CCCSC)nn3)CC2)nc(N2CCN(C(=O)CCCCCCCCCCNC(=O)[C@H](CCCCN)n3cc(CCO)nn3)CC2)n1	28*	10	2	-28	-90
C#CCCN([C@@H](CC(C)C)C(=O)OC)S(=O)(=O)c1ccccc1Br	/	3	1	/	3
SMILES	GRIN3A LBD mod	ADAM10 inh	ADAM17 inh	FAS TE block	sPLA2-III inh
O=C(NCCc1ccc2c(c1)OCO2)c1cc(-c2ccccc2)c(N2CCOCC2)s1	/	6	0	/	1
Cc1cc2c(nc1C)CCCN2Cc1ccccn1	/	-148	-39	/	0
Cc1ccc(S(=O)(=O)N(CCc2ccccc2)CC(=O)N2CCOCC2)cc1	/	-2	-3	/	-4
COc1ccc(C2SCCN2C(=S)Nc2cccc(Cl)c2)cc1 (configuration not stated)	16*	13	3	37	6
Cc1cc(Br)c(NC(=O)c2c(-c3c(Cl)cccc3Cl)noc2C)c(Br)c1	12*	0	-1	16	17
Cc1cc(=O)n2[nH]c(SCc3ccccc3Cl)nc2n1	18*	-1	3	-4	-2
COc1ccc(NC(=O)c2cccs2)cc1NC(=O)c1ccco1	0	-8	1	-10	10
Cc1ccc(O)c(-c2cc(C(=O)Nc3ccc(S(=O)(=O)Nc4nccc(C)n4)cc3)[nH]n2)c1	30*	-1	0	-5	-82
Cc1cc(NC(=O)COC(=O)C2CC(=O)N(c3cccc(Cl)c3)C2)no1 (configuration not stated)	0	-1	-1	-7	-1
Cc1ccc(S(=O)(=O)N2CCN(Cc3ccccc3C(F)(F)F)CC2)cc1	20*	1	2	2	4
COC(=O)[C@]1(CC(C)C)N[C@H](c2ccc(-c3ccc4c(c3)OCO4)cc2)[C@@H]2C(=O)N(C)C(=O)[C@@H]21	1	-10	-6	31	3
COc1ccc(Nc2nc(NCc3ccco3)nc(N/N=C/c3ccccc3F)n2)cc1	16*	10	4	24	-14
Cc1ccc(C(=O)Nc2ccccc2OC(F)F)cc1	13*	-10	-6	-3	2
N#CCSc1ccc(S(=O)(=O)N2CCOCC2)cn1	4	-17	-5	-7	0
O=C(/C=C/c1ccc(Br)o1)NC(c1ccccc1)c1ccccc1	20*	9	3	23	2
Cc1ccc(S(=O)(=O)NC(=O)ON=Cc2ccc3c(c2)OCO3)cc1	/	-5	-4	/	-2
CC(C)(C)c1cc(C(=O)N/N=C/c2ccccn2)n[nH]1	0	-5	-4	-6	-5
Cc1ccc(OCCOc2ccc(Cl)cc2Cl)c(Br)n1	/	13	4	/	0
CC[C@]12c3[nH]c4ccc(Cl)cc4c3CCN1C(=O)[C@@H](CC(=O)NCC13CC4CC(CC(C4)C1)C3)C[C@@H]2C(=O)N1CCN(C(=O)c2ccco2)CC1	2	35*	5	15	-38
COc1ccc(COC(=O)C2CCN(S(=O)(=O)c3ccc(Cl)cc3)CC2)cc1	-2	-3	-1	32	3
CCOc1ccc(N/C=C/C(=O)c2ccccc2)c([N+](=O)[O-])c1	18*	-7	2	12	-41
